# Compound activity deposited in PubChem by National Center for Advancing Translational Sciences (NCATS).
# SW480 rerep – induces DNA re-replication in SW480 colon adenocarcinoma cells | AID 624297 | Potency, µM (top dose mostly 46.1 µM), for the others: at the top dose re-replication activation, most hits filed as activators | SW480 DNA re-replication, Hoechst DNA content imaging, 48 h | hit rate 1.8% among 340,000; further: potency means the concentration at half of the fitted maximal effect; % of control where 0% means no effect; nearly all actives have a fitted effect of over 55% in size
#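 Image-based read-out: total Hoechst fluorescence of nuclei (405 nm excitation, 500-530 nm emission), with hits raising the fraction of high-intensity nuclei. SW480 colon cells incubated 48 hr with compounds at 37 C.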
# IL-1B inflam inh – blocks inflammasome-driven IL-1 beta release. THP-1 LPS/ATP IL-1B secretion, AlphaLISA, 16 h; active compounds read low. activity change, % at 57.5 µM. hit rate 4.7% among 360,000; in the data active means activity change below about -50%; inconclusive means mostly about -30% to -49%; further: on the % scale 0 is the no-effect control and ±100 the full control effect
#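 THP-1 cells pretreated 1 hr with compounds (up to 57.5 uM final), then stimulated with LPS (250 ng/mL final) plus ATP (1.25 mM final); secreted IL-1B measured by AlphaLISA after 16 hr, decreased signal indicating inhibition.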
# MCF10A rereplic – DNA re-replication induction in MCF 10a cells; MCF 10A DNA re-replication, Hoechst nuclear intensity, 48 h; Potency, µM (doses to about 46.1 µM), for the others: top-dose activity, positive = re-replication, usual class: activators; hit rate 2.9% among 350,000; further: potency means the concentration at half of the fitted maximal effect; % of control where 0% means no effect; nearly all actives have a fitted effect of over 50% in size
# VP16 counter – Gal4-VP16 reporter inhibition counter-screen; Drosophila S2 Gal4-VP16 UAS-luciferase, luminescence, 20 h; Potency, µM (top dose mostly 53.6 µM), without a hit: at the highest dose activity, negative = inhibition, most hits filed as inhibitors; hit rate 3.5% among 310,000; AID 2546;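 further: Gal4-VP16 expression switched on by copper sulfate through the metallothionein promoter; potency means the concentration at half of the fitted maximal effect; on the % scale 0 is the no-effect control and ±100 the full control effect; nearly all actives have a fitted effect of over 50% in size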
# RORg inh – ROR gamma (mouse) transcription inhibition | P51450 | Drosophila S2 Gal4-RORgamma UAS-luciferase reporter, 20 h | Potency, µM (top dose mostly 53.6 µM), inactives show at the highest dose activity change, negative = inhibition, usual class: inhibitors | hit rate 5.4% among 310,000 | AID 2551; further: potency means the concentration at half of the fitted maximal effect; on the % scale 0 is the no-effect control and ±100 the full control effect; nearly all actives have a fitted effect of over 60% in size
# Target sequence (P51450 whole entry, looked up, the tested form may be a part): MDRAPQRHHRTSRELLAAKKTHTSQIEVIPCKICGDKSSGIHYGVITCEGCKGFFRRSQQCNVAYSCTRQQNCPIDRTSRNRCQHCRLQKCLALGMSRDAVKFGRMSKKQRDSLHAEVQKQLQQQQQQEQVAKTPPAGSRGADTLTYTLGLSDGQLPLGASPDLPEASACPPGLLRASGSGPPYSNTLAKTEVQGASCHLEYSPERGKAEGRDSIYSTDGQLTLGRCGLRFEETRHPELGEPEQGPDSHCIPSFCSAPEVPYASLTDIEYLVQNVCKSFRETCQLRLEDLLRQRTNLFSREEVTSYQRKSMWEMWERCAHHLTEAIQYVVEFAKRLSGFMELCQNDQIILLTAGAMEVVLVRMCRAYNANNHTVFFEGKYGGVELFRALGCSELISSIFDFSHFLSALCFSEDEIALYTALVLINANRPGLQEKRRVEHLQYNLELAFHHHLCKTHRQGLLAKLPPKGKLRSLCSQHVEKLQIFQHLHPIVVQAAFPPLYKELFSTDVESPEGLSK
#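 Luminescence from a UAS-regulated Photinus luciferase reporter in stably transfected Drosophila Schneider cells is measured; decreased signal marks ROR gamma inhibition. Fusion expression is induced by 700 uM copper sulfate for 20 hr.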
# * marks the source's active call; other numbers are inactive results; i = inactive; u = inconclusive; x = no result given; ! = not active in a repeat; [ ] = another dose, or the depositor's remark. Most compounds without a hit are left out; they make up all but 11% or so of the library. Unless noted, the call rests on the fitted dose curve; in most records, active means well fitted curve in the direction sought with a large enough effect; inconclusive means small, poorly fitted or top-dose-only effect, or another doubt; inactive means no such curve, though single readings can be large; an effect the other way counts as inactive or inconclusive.
SMILES,SW480 rerep,IL-1B inflam inh,MCF10A rereplic,VP16 counter,RORg inh
COc1cc(C(=O)N/N=C/C23CC[C@@H](O)CC2(O)CC[C@@H]2[C@@H]3CCC3(C)C(C4=CC(=O)OC4)CCC23O)ccc1O (some centres undefined),-12%,25,u,-10%,0%
S=C1NC2(CCCCC2)NC12CCCCC2,-1%,17,-1%,u,8.9µM*
O=P(Nc1ccccc1Cl)(c1ccccc1)c1nc2c(s1)CCCC2 (centres undefined),-4%,-4,-2%,1%,24%
COC(=O)C(Cc1ccc(N(CCCl)CCCl)cc1)N=Cc1ccccc1O (centres undefined),1µM*,-97*,12µM*,u,7.9µM*
O=[N+]([O-])c1ccc(-c2ccc(C=Nc3cccc4ccccc34)o2)cc1,12µM*,-4,8.2µM*,-6%,3%
On1ccccc1=S,10%,-107*,6.5µM*,x,x
O=C1NC(=O)N(Cc2ccccc2)C(=O)/C1=C/C=C/c1ccco1,18µM*,-98*,4.1µM*,13µM*,u
CCCCCCCCCCCCCCCCOC[C@@H](COP(=O)([O-])OCC[N+](C)(C)C)OC(C)=O,x,x,x,-5%,17%
Cc1cc(NC(=O)CCl)on1,-19%,-106*,u,u,u
CCOC(=O)C(C)Oc1cc(C)cc2oc(=O)c3c(c12)CCCC3 (centres undefined),-2%,54,u,-6%,-1%
O=C(CN1CC=C(c2ccccc2)CC1)Nc1cc(Cl)ccc1Cl,9%,i,18µM*,1%,-28%
COc1ccc(CN(C)S(=O)(=O)c2nnc(NC(=O)c3ccccc3Br)s2)cc1,u,5,u,1%,-9%
O=C(Oc1ccccc1)N1CCC2(CCCN(Cc3ccccc3)C2)CC1,x,x,x,-6%,-8%
CC(C)OCCCNC(=O)c1c(N)n(CC2CCCO2)c2nc3ccccc3nc12 (centres undefined),52%,-64*,-15%,-8%,13%
Cc1nn(Cc2ccc(Cl)cc2Cl)c(Cl)c1C(=O)O,u,8,14%,0%,-25%
OC[P+](CO)(CO)CO,x,x,x,1%,-11%
N[C@H](CCCCCP(=O)(O)O)C(=O)O,x,x,x,-9%,19%
O=c1[nH]c(O)c(/C=C2\C=Nc3ccc(OCc4ccccc4)cc32)c(=O)[nH]1,21µM*,18,u,-16%,-8%
CCOP(=O)(OCC)c1nc(-c2ccc(Cl)cc2)oc1NCc1ccccc1,-16%,-54*,2%,-2%,43%
O=C1NCN(c2ccccc2)C12CCN(C(CCc1ccccc1)c1nnnn1C1CCCCC1)CC2 (centres undefined),x,-56*,x,x,x
O=C(CC[N+](=O)[O-])OCC1OC(O)C(OC(=O)CC[N+](=O)[O-])[C@@H](OC(=O)CC[N+](=O)[O-])C1OC(=O)CC[N+](=O)[O-] (some centres undefined),x,x,x,-16%,4%
COc1ccc(C(=O)C2CCCN(Cc3ccccn3)C2)c(OC)c1 (centres undefined),-77%,10,6%,-12%,10µM*
CCC1(C2=NCCN2)Cc2ccccc2O1 (centres undefined),12µM*!,7,u,-3%,-1%
CC(Cc1ccccc1)NC(=O)/C=C/c1ccc(Cl)cc1 (centres undefined),-9%,-54*,5%,0%,25%
Nc1cc(Cl)c2nonc2c1[N+](=O)[O-],u,-102*,3.3µM*,2.8µM*,2µM*
C[C@@H]1OC=C2[C@@H](O)[C@H]3O[C@H]3C(=O)[C@@]23[C@H]1[C@H]1C2=C([C@@H](O)[C@H]4O[C@@H]4C2=O)[C@@H]3O[C@@H]1C,x,x,x,28%[10 µM],-44%[10 µM]
CCCOP(=O)(OCCC)c1nc(-c2ccccc2)oc1NCc1ccccc1,15µM*,-116*,u,-12%,u
CC1(C)C(O)CC(=O)[C@]2(C)C1CC(=O)[C@]1(C)C2CC[C@@]2(C)C(c3ccoc3)OC(=O)C3O[C@@]321 (some centres undefined),x,x,x,-20%,27%
COc1c(C)cc(C(=O)C2CCCN(Cc3cccc(O)c3)C2)cc1C (centres undefined),-16%,24,6.5µM*,2%,-1%
